# SmPrx2 inh: inhibitors of Schistosoma mansoni peroxiredoxin 2; S. mansoni Prx2 activity coupled to TGR/GSH (TGR is thioredoxin glutathione reductase), NADPH fluorescence loss, qHTS; Potency, µM; actives 0.07% (n = 65,000); AID 448
#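 Enzyme mix: 100 uM NADPH, 25 nM TGR, 700 uM GSH, 50 nM Prx2 in 100 mM phosphate pH 7.4, 10 mM EDTA, 0.01% Tween-20. 15 min RT with compound; NADPH/GSH added, H2O2 starts reaction; NADPH fluorescence read 8 min.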
# AmpC det inh: blocks E. coli AmpC beta-lactamase in presence of detergent | purified AmpC, nitrocefin hydrolysis with detergent | actives 0.09% (n = 71,000) | AID 584 | P00811 | Potency, µM (highest dose often 28.7 µM), for the others: at the highest dose activity change, negative = inhibition; active = well fitted curve in the direction sought with a large enough effect; inconclusive = small, poorly fitted or top-dose-only effect; also: % is scaled to controls: 0 for no effect and ±100 for the full control effect
# Target sequence (P00811 whole entry, looked up): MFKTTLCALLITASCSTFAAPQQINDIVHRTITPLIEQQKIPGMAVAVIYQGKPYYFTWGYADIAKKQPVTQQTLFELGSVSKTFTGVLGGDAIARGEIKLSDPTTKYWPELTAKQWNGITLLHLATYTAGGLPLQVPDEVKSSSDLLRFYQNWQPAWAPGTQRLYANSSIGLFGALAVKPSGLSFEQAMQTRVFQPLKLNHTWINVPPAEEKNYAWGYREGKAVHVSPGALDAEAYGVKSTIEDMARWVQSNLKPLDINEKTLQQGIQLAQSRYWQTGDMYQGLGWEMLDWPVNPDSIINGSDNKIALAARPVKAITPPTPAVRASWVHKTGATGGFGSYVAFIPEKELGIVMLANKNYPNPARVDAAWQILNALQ
#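 E. coli AmpC (5.3 nM) in 20 mM phosphate pH 7.0 with 0.01% Triton X-100, preincubated 15 min RT with compound; nitrocefin (2 uL of 800 uM stock) hydrolysis followed by 480 nm absorbance every 20 s over 4 min.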
# AmpC nodet inh: inhibitors of E. coli AmpC beta-lactamase without detergent | AmpC nitrocefin hydrolysis, absorbance 480 nm, no detergent | P00811 | Potency, µM (series often up to 28.7 µM), inactives show top-dose activity change, negative = inhibition | actives 1.8% (n = 71,000); also: % of control where 0% means no effect
#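 AmpC, 20 mM phosphate pH 7.0; 15 min cpd preinc, RT; start with nitrocefin (800 uM stock); A480 kinetic read, 20 s intervals, 4 min. No-enzyme wells = negative control.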
# LT uptake inh: blocks cellular internalization of anthrax lethal toxin. Cells, anthrax lethal toxin internalization, FRET ratio (460/530). Potency, µM (series often up to 40 µM), for the others: top-dose activity change, negative = inhibition, most hits filed as inhibitors. actives 0.67% (n = 70,000). AID 912; also: % is scaled to controls: 0 for no effect and ±100 for the full control effect; nearly all actives have a fitted effect of over 50% in size
# An asterisk follows results filed as active; ? = inconclusive; . = no result given; ! = not active in a repeat; [ ] = remark or other dose. An excerpt weighted towards active compounds, which were near 2.4% of everything screened. Unless noted, calls follow the shape of the full dose curve. Potency is read from the fitted curve at half-maximal effect.
SMILES,SmPrx2 inh,AmpC det inh,AmpC nodet inh,LT uptake inh
N#CC1=C(N)SC(N)=C(C#N)C1c1cccc(Oc2ccccc2)c1,.,4%,7.9µM*,?
CCCCNC(=O)C(c1ccc(OCC(=O)OC)c(C(=O)OC)c1)N(Cc1ccccn1)C(=O)CCCCCN1C(=O)NC(c2ccc(-c3ccccc3)cc2)C(C(=O)OCc2ccccc2)=C1C (configuration not stated),.,14%,46%,?
CCCCCCCCC,.,10%,-10%,-4%
Fc1ccc(C2CC(c3ccccc3)n3ncnc3N2)cc1 (configuration not stated),>57,-5%,20%,-30%
C=CCn1c(SCCCC)nc(O)cc1=O,>57,11%,4µM*[single pt active],-3%
COc1ccc(CCN2C(=O)CCC2(C)C(=O)NCc2cccnc2)cc1OC (configuration not stated),>57,-2%,-3%,-2%
COc1cccc(C2CC(c3ccccc3)Nc3ncnn32)c1 (configuration not stated),>57,-1%,23%,-29%
O=C(CSc1nnc2scc(-c3ccccc3)n12)NCc1ccc2c(c1)OCO2,>57,12%,-2%,9%
N#Cc1nc(-c2ccc(F)cc2)oc1NCc1cccc2c1OCO2,>57,8%,-22%,?
O=c1[nH]c(CN2CCc3ccccc32)nc2scc(-c3cccs3)c12,>57,-4%,0.79µM*,?
Cc1ccccc1CNc1nc(N)n(-c2ccccc2)n1,>57,6%,4µM*[single pt active],-6%
O=C1C[C@H]2C(=O)[C@@H]1[C@@H](C(=O)O)[C@H]2C(=O)O,>57,6%[5.75 µM],6%[5.75 µM],0%[8 µM]
CCSc1nnc(Cn2c(=O)sc3ccccc32)n1C,>57,14%,4µM*[single pt active],-6%
O=c1cc(-c2ccccc2O)oc2c(O)c(O)ccc12,?,-7%,?,?
COc1cccc(-n2c(Cc3cc(=O)[nH]c(=O)[nH]3)nnc2SCc2cccnc2)c1,>57,14%,4µM*[single pt active],-1%
N#CC1=C2SCN(c3ccc(F)cc3)CN2C(=O)CC1c1cccc(F)c1 (configuration not stated),>57,9%,4µM*[single pt active],-17%
CN(Cc1ccco1)c1ncncc1-c1ccc2c(c1)OCO2,>57,9%,16%,-13%
COCCn1c(=O)c(C)nc2cnc(N3CCNCC3)nc21,>57,0%,33%,-1%
O=C1Cc2c([nH]c3ccc(Br)cc23)-c2ccccc2N1,>57,-4%,16µM*!,-18%
Cc1nc2ccc(S(=O)(=O)NC(C(=O)N3CCC(C)CC3)C(C)C)cc2s1 (configuration not stated),>57,23%,4µM*[single pt active],-11%
Cc1ccc(C)c(-n2c(Cc3cc(=O)[nH]c(=O)[nH]3)nnc2SC(C)C)c1,>57,13%,4µM*[single pt active],-5%
COCCN(CCOC)c1nc(C)nc2c1nc(-c1ccccc1)n2CCCN1CCCCC1C (configuration not stated),.,15%,57%,-8%
Cc1ccccc1C1CC(c2ccc(F)cc2)Nc2nc(N)nn21 (configuration not stated),>57,12%,4µM*[single pt active],?
[Cl-].[Cl-].[Hg+2],.,13µM*,1.3µM*,?
Cc1ccccc1C1CC(c2ccc(Br)cc2)Nc2nc(N)nn21 (configuration not stated),>57,12%,97%,-15%
SMILES,SmPrx2 inh,AmpC det inh,AmpC nodet inh,LT uptake inh
COc1ccc(N2CSC3=C(C#N)C(c4cccs4)CC(=O)N3C2)cc1 (configuration not stated),>57,-6%,-22%,?
COc1ccc(C2c3sc(=O)[nH]c3SC3C(=O)N(c4ccccc4)C(=O)C32)cc1 (configuration not stated),>57,11%,4µM*[single pt active],-16%
COC(=O)[C@@H]1CC[C@H](C)[C@@H](c2ccc(C)cc2)N1C(=O)c1ccc(/C=N\OC[C@@H]2O[C@H](c3ccccc3)C=C[C@@H]2Oc2ccc(OC)cc2)cc1,.,.,.,-3%[8 µM]
O=C(Nc1ccc2c(c1)OCO2)c1cc2ncc(Br)cn2n1,>57,25%,16µM*[single pt active],3%
CCN(CC)CCn1c(-c2ccccc2)nc2c(NCCO)nc(C)nc21,.,7%,5%,-5%
CC1CCCC(C)N1c1nnc(N)s1 (configuration not stated),>57,12%,4µM*[single pt active],-6%
CN(C)CCCN1c2ccccc2Sc2ccccc21,>57,-1%[12.8 µM],28%[12.8 µM],10µM*
